Bioassay records from PubChem BioAssay.
GoLoco inh red = qHTS Assay for Inhibitors of RGS12 GoLoco Motif Activity (Red Fluorophore); AID 880, 2007; Gai1:RGS12 GoLoco peptide FP, rhodamine, 10 min; Potency, µM (highest dose often 61.6 µM), inactives show at the highest dose activity, negative = inhibition, usual class: inhibitors; 230,000 compounds, 0.44% hits; Guanine nucleotide-binding protein G(i) subunit alpha-1 (Homo sapiens), P63096; active means well fitted inhibition curve with a large enough effect, not every such curve was filed as active; inactive means no such curve, though single readings can be large or run the other way; further: potency means the concentration at half of the fitted maximal effect; nearly all actives have a fitted effect of over 30% in size
Target sequence (P63096 whole entry, looked up): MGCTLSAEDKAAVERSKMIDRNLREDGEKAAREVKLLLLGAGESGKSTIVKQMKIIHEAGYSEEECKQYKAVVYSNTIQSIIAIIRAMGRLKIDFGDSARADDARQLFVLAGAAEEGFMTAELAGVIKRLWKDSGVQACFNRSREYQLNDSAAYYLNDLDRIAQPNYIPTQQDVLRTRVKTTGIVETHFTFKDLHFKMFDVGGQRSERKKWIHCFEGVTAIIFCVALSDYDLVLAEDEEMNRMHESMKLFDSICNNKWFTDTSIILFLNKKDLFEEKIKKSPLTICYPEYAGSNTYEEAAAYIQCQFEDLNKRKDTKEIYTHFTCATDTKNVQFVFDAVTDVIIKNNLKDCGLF
ALDH1A1 inh = qHTS Assay for Inhibitors of Aldehyde Dehydrogenase 1 (ALDH1A1) | Potency, µM (series often up to 75.3 µM), without a hit: top-dose activity, negative = inhibition, actives largely listed as inhibitors | Purified ALDH1A1, NADH fluorescence, propionaldehyde substrate | Aldehyde dehydrogenase 1A1 (Homo sapiens), P00352 | 220,000 compounds, 7.3% hits;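 further: potency means the concentration at half of the fitted maximal effect; plate controls were no enzyme wells and a reference inhibitor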
Sfp PPTase inh = qHTS Assay for Inhibitors of Bacillus subtilis Sfp phosphopantetheinyl transferase (PPTase) | 4'-phosphopantetheinyl transferase ffp (Bacillus subtilis), Q9F4F7 | Biochemical Sfp PPTase activity, qHTS | Potency, µM, for the others: largest response in the series, negative = inhibition, most hits filed as inhibitors | 310,000 compounds, 3.5% hits; active means well fitted curve in the direction sought with a large enough effect; inconclusive means small, poorly fitted or top-dose-only effect, or another doubt; inactive means no such curve, though single readings can be large; an effect the other way counts as inactive or inconclusive;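 further: the enzyme is Sfp with the accession as filed and its product quenches rhodamine fluorescence; potency means the concentration at half of the fitted maximal effect; 0% = enzyme reaction without inhibitor and -100% = no enzyme wells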
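Reaction rates are the 30-min fluorescence difference (ex 525, em 598 nm) in wells containing 15 nM Sfp, 5 uM rhodamine-CoA and 12.5 uM BHQ-2-YbbR at pH 7.6 with 10 mM MgCl2.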
NPSR antagonist = qHTS Assay for Antagonists of the Neuropeptide S Receptor: cAMP Signal Transduction; CHO-NPSR cells, cAMP TR-FRET, antagonist mode; Q6W5P4; 220,000 compounds, 1% hits; Potency, µM (titrated, usually from 38.3 µM), inactives show at the top dose activity change, negative = inhibition, usual class: inhibitors; active means well fitted curve in the direction sought with a large enough effect; inconclusive means small, poorly fitted or top-dose-only effect, or another doubt; inactive means no such curve, though single readings can be large; an effect the other way counts as inactive or inconclusive; further: potency means the concentration at half of the fitted maximal effect; nearly all actives have a fitted effect of over 50% in size
Coupling enz = qHTS Assay for Inhibitors of Fructose-1,6-bisphosphate Aldolase from Giardia Lamblia: Coupling assay counterscreen; activity change, negative = inhibition, % at 58.2 µM, hits read low; 290,000 compounds, 0.67% hits; coupling enzyme system counterscreen, AmpLite Red fluorescence; in the data active means activity change below about -30%
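Activity here indicates interference with the coupling reaction, not aldolase inhibition. Compounds at 57.5 uM final met coupling enzymes for 10 min at RT; substrate and AmpLite Red detection followed, with a 525/598 nm fluorescence read after 20 min.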
JMJD2E inh = qHTS Assay for Inhibitors of Human Jumonji Domain Containing 2E (JMJD2E); JMJD2E catalytic domain, FDH-coupled NADH fluorescence (FDH is formaldehyde dehydrogenase); Potency, µM (doses to about 57.1 µM), without a hit: top-dose activity change, negative = inhibition, most hits filed as inhibitors; 230,000 compounds, 1.6% hits;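 further: potency means the concentration at half of the fitted maximal effect; 0% = wells with enzyme and -100% = buffer wells without enzyme; nearly all actives have a fitted effect of over 50% in size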
Target sequence (B2RXH2 1-337 limits assumed): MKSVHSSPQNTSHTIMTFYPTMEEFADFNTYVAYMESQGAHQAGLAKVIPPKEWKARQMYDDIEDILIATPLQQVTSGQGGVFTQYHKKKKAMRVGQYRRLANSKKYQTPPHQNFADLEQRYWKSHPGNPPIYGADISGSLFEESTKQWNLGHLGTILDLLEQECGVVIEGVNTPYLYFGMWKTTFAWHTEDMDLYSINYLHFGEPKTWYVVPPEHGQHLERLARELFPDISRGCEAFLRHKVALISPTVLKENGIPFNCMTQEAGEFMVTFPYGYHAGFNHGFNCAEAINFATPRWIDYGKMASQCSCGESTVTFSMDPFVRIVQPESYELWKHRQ
Numbers without * were called inactive; u = inconclusive; x = no result shown; [ ] = dose if it differs, or a comment. Hits are enriched below; roughly 8.5% of the tested compounds scored in any of these assays. Unless noted, the call rests on the fitted dose curve; in most records, active means well fitted inhibition curve with a large enough effect (not every such curve was filed as active); inconclusive means small, poorly fitted or top-dose-only effect, or another doubt; inactive means no such curve, though single readings can be large or run the other way. Unless noted, on the % scale 0 is the no-effect control and ±100 the full control effect.

SMILES	GoLoco inh red	ALDH1A1 inh	Sfp PPTase inh	NPSR antagonist	Coupling enz	JMJD2E inh
Cc1ccccc1NC(=O)CSc1nnc(-c2ccoc2C)n1CCc1ccccc1	6%	-12%	-15%	u	2	0%
CCOc1cc(/C=C2\C(=O)N(CCC#N)N=C2C)ccc1OCC(N)=O	-1%	-9%	27%	6%	-5	u
CN1Cc2c(N3CCOCC3)nc3sc(C(=O)c4ccccc4)c(N)c3c2CC1(C)C	-1%	x	-10%	13µM*	-9	u
Nc1cccc(N)c1	-8%	-5%	x	x	x	x
N#C/C(=N\Nc1ccc(S(=O)(=O)N2CCCCC2)cc1)C(N)=S	3%	13µM*	u	-23%	3	1%
CN(C)c1ccc(C(=O)N2CC(=O)N(CCc3ccccc3)C(=O)C2)cc1	-6%	6.3µM*	16%	-9%[46.1 µM]	2	1%
Cc1ccc(S(=O)(=O)NCCOC(=O)Nc2sc(=S)n(C)c2C)cc1	-2%	u	56µM*	-9%[46.1 µM]	0	6%
COC(=O)c1c(NC(=O)C(C)(C)C)sc2c1C(C(=O)OC)CC2 (stereo not given)	-11%	u	-12%	-14%[46.1 µM]	x	0%
COc1ccc(N2CSC3=C(C#N)C(c4cc(OC)ccc4OC)CC(=O)N3C2)c(OC)c1 (stereo not given)	-13%	8.9µM*	3.2µM*	6%[46.1 µM]	-46*	-22%
CCOC(=O)c1c(C(=O)OCC)c(C)n(N2C(=O)CSC2=S)c1C	143%	1%	16µM*	-14%[46.1 µM]	18	2%
NC(=O)CN1CCN(Cc2ccc3c(c2)OCO3)CC1	x	x	13%	x	1	x
NC(=S)NNc1c(F)c(F)c(F)c(F)c1F	-6%	8.9µM*	40µM*	20%	-3	3%
Cc1coc(C)c1C(=O)Nc1ccc2ccccc2c1	x	x	6%	x	0	x
COc1cc(OC)cc(-c2nc(-c3ccccc3OC)no2)c1	8%	-5%	-11%	3%	-1	2%
Cc1ccccc1C(=O)Nc1nc2c(C)csc2c(=O)s1	-3%	x	9%	u	1	u
O=C1c2ccccc2C(=O)N1CCc1nc2ccccc2c(=O)n1Cc1ccco1	8%	-15%	50µM*	u	3	-4%
CCOCCCNC(=O)c1c(N)n(-c2ccc3c(c2)OCO3)c2nc3ccccc3nc12	1%	x	4%	-57%	-35*	u
Nc1cccc(Oc2ccc3c(c2)C(=O)N(CC2CCCO2)C3=O)c1 (stereo not given)	-5%	8.9µM*	2%	2%	2	-2%
CC1(C)CC(=O)C(Sc2ccccc2[N+](=O)[O-])=C(O)C1	-1%	7.1µM*	u	3%	4	u
O=C(Nc1ccc(F)cc1)C(c1ccccc1)N1CCN(C(=O)c2ccco2)CC1 (stereo not given)	-14%	5µM*	1%	-16%[46.1 µM]	2	2%
COCCCn1c(=O)c2ccccc2n(Cc2ccccc2C)c1=O	x	x	-10%	x	4	x
CN1C(=O)/C(=C/c2cn(CC(=O)NCc3ccco3)c3ccccc23)NC1=S	10%	u	7.1µM*	33%	-3	-8%
CCOC(=O)CCNC(=O)N1CCCC(N2CCN(c3ccc(OC)cc3)CC2)C1 (stereo not given)	x	x	-10%	x	-1	x
Cn1c(C(=O)N2CCN(c3ncccn3)CC2)cc2c(=O)n(C)c3ccccc3c21	2%	-6%	40µM*	-14%[46.1 µM]	-45*	-7%
COC(=O)C(C(C)C)N1CC(=O)c2ccccc2S1(=O)=O (stereo not given)	x	x	3%	x	-1	x
SMILES	GoLoco inh red	ALDH1A1 inh	Sfp PPTase inh	NPSR antagonist	Coupling enz	JMJD2E inh
CCCCc1c(O)c2ccccc2n(CCCC)c1=O	1%	u	1%	-3%	-12	u
CCCOc1ccc(-c2nc(=S)[nH][nH]2)cc1	-6%	u	50µM*	-12%[46.1 µM]	11	-3%
O=C1NC2(CCCCCC2)C(=O)N1Cc1ccc([N+](=O)[O-])cc1	-9%	u	14%	-9%[46.1 µM]	3	10%
Cc1ccc(C=Nc2ccc(N(C)C)cc2)o1	-4%	u	u	u	-22	13µM*
Cc1cc(OCC(=O)N2CCC(O)CC2)c2c(C)cc(=O)oc2c1	x	x	-1%	x	x	x
COC1C=CO[C@@]2(C)Oc3c(C)c(O)c4c(O)c(c5c(nc6cc(C)ccn65)c4c3C2=O)NC(=O)/C(C)=C\C=CC(C)C(O)[C@@H](C)C(O)C(C)[C@@H](OC(C)=O)C1C (stereo not given in full)	-29%	-6%	13%	x	-12	u
N[C@@H](Cc1cccnn1)C(=O)O	-5%[14.2 µM]	2%[13.5 µM]	x	x	x	x
CCN1C(=O)C(CC(=O)Nc2ccc(OC)cc2)N(Cc2ccc(OC)c(OC)c2)C1=S (stereo not given)	0%	x	17%	u	-2	-19%
O=C(/C=C/c1ccccc1[N+](=O)[O-])NC1CCCC1	21%	14µM*	-15%	-3%	0	-5%
CC(CCc1ccccc1)NC(=O)N1CCOCC1 (stereo not given)	10%	11%	0%	23%	0	2%
CCCCc1nc2ccn(CC(=O)N(C)C)c(=O)c2n1Cc1ccc(-c2ccccc2-c2nn[nH]n2)cc1	-2%	-8%	50µM*	x	8	x
Cc1ccc(C(=O)Nc2cc3[nH]c(=O)oc3cc2C)cc1	x	x	8%	x	2	x
COC(=O)[C@@]1(Cc2ccc(OC)cc2)[C@H]2c3cc(C(=O)N(C)C)n(Cc4ccc(C)c(F)c4F)c3C[C@H]2CN1C(=O)c1ccccc1	13%	-8%	-15%	x	0	-29%
Brc1ccc2[nH]c3c(N4CCc5ccccc5C4)ncnc3c2c1	57%	u	17%	u	3	3.5µM*
COCCn1c(SCC(=O)Nc2ccc(Cl)c(S(=O)(=O)N(C)C)c2)nc2ccccc21	12%	32µM*	15%	-23%[46.1 µM]	-3	-4%
CC(C)NC(=O)c1ccc2c(=O)n(CC3CCCO3)c(=S)[nH]c2c1 (stereo not given)	-9%	1.4µM*	-18%	0%	-3	8%
Cc1ccc(C(=O)NC(=S)Nc2ccc(NC(=O)c3cccs3)cc2)cc1[N+](=O)[O-]	42%	13µM*	-2%	11%	-1	5%
CC1(C)CC(=O)c2cc3c(N)c(C(=O)NCc4ccccc4)sc3nc2C1	4%	u	19%	-14%[46.1 µM]	4	-8%
Cc1ccccc1NC(=S)c1ccc2ccccc2n1	x	x	28µM*	x	0	x
